# Sampled rows, rich in hits. Any-hit rate of the full collection: about 1.7%.
# Measles CPE: compounds protecting cells from measles virus cytopathic effect, primary screen, measles RdRp inhibitor project, single point, MLSMR library, absorbance. Measles virus-infected cells, CPE protection. protection (pct of control), % at 4 µM. actives 1.5% (n = 140,000); in the data active = protection mostly above about 24%, no sharp cut-off; inactive = mostly below about 26%
# Smad3 inh: Smad3/FoxH1 peptide binding inhibitors, primary screen, biochemical, TR-FRET; Mothers against decapentaplegic homolog 3 (Homo sapiens), P84022; TR-FRET Smad3/Dy647-FoxH1 peptide binding, europium anti-His; inhibition, % at 25 µM; actives 0.29% (n = 88,000);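 active = compounds that reduce the energy-transfer binding signal between the protein and its labelled peptide by more than half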
# Target sequence (P84022 whole entry, looked up): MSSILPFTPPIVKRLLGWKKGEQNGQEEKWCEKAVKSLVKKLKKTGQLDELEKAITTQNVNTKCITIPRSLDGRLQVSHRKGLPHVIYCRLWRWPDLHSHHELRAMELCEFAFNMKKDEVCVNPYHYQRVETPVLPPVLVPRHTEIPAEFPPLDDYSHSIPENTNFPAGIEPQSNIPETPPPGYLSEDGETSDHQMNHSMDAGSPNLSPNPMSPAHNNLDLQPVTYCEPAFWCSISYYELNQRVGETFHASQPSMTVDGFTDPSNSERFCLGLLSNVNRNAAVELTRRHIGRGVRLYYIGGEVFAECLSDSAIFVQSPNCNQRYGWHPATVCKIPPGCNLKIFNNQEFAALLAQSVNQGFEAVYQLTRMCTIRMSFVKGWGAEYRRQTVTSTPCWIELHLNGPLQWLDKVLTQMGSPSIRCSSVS
# MT1-MMP txn act: MT1-MMP promoter reporter activation – cell-based, luciferase luminescence, primary screen | HT1080 MT1-MMP promoter luciferase reporter, overnight; active compounds read high | activation factor at 10 µM | actives 0.16% (n = 86,000) | AID 750, 2007;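 active = activation factor of at least 2 for MT1-MMP transcription at 10 µM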
# Numbers stand for hits; - = inactive; . = no result shown; [ ] = another dose, or the depositor's remark.
SMILES,Measles CPE,Smad3 inh,MT1-MMP txn act
Cc1cc[c]([Sb]2[O][C@H]([C@H](O)[C@H](O)C(=O)O)[C@@H](CO)[O]2)cc1,.,-,.
NS(=O)(=O)c1ccc(-c2ccc([As](=O)(O)O)cc2)cc1,.,-,.
O=C(O)c1cc[c]([Hg][S]c2ncnc3nc[nH]c23)cc1,.,-,.
Cc1c([C@@H](C)[C@H]2NC[C@H](C)C[C@@H]2O)ccc2c1C[C@@H]1[C@@H]2CC=C2C[C@@H](O)CC[C@@]21C,.,-,.
Cc1ncc([N+](=O)[O-])n1CCN=[N+]=[N-],.,-,.
NC1(P(=O)(O)O)CCCCC1,.,-,.
CN(CCC(=O)O)C1=Nc2ccc(Cl)cc2C(c2ccccc2)=[N+]([O-])C1,.,-,.
C[C@H](Br)CN(C[C@H](C)Br)c1ccc2c(c1)Cc1ccccc1-2,.,-,.
CCCOC(=O)[C@H]1[C@@H](C(=O)O)[C@H]2CC[C@@H]1O2,.,-,.
COC(=O)C[C@]1(C(=O)OC)CN(C#N)N(c2ccc(Cl)cc2)C12c1ccccc1-c1ccccc12,-,72.1[fluorescence artefact?],-
NNc1c(C(N)=O)c2c(N)ncnc2n1[C@H]1O[C@H](CO)[C@@H](O)[C@@H]1O,.,-,.
O=C(O)Cn1cc(C(=O)c2ccccc2)c2ccccc21,39.8,-,-
C[n+]1c(/C=C/c2ccc(O)c3ncccc23)[se]c2ccccc21,.,-,.
Cn1cc(C(=O)c2ccccc2)c2ccccc21,-,-,-
CCCCC[CH2][Hg][n+]1c[nH]c2nc(N)[nH]c(=S)c21,.,-,.
Clc1ccc2c(c1)C(c1ccccc1Cl)=NCc1nnc(N3CCN(CCSc4ccccc4)CC3)n1-2,-,.,.
O=S(=O)(Nc1nccs1)c1ccc([As](=O)(O)O)cc1,.,102.0,.
COc1cc2c3cc1Oc1c(O)c(OC)cc4c1[C@@H](Cc1ccc(cc1)Oc1cc(ccc1O)C[C@@H]3N(C)CC2)N(C)CC4,.,59.4,.
CCCN(CC#CCOc1ccc(OC)cc1)CCC,37.2,-,-
CC1=NN(c2ccccc2)C(=O)[C@H]1N=Nc1ccc([As](=O)(O)O)c(O)c1,.,-,.
CCC(CC)N1CCN(C(=O)Cc2ccccc2)CC1,42.9,-,-
Nc1ccccc1O.O.O=C(O)[C@H]1[O][Sb][O][C@H]1C(=O)O,.,-,.
C[C@@]12CN(CC[N+](C)(C)C)C[C@]1(C)[C@H]1CC[C@@H]2O1,.,-,.
[N-]=[N+]=CC(=O)CC[C@H](N)C(=O)O,.,-,.
O=C(Cc1ccccc1)N1CCN(C2CCCC2)CC1,-,-,-
SMILES,Measles CPE,Smad3 inh,MT1-MMP txn act
CC(=O)O[C@H]1CC[C@H]2[C@H]3CCC4=C[C@@H](C5SCCS5)[C@H](OC(C)=O)C[C@]4(C)[C@@H]3CC[C@]12C,.,98.2,.
COCCCn1c(N)c(C(=O)OC(C)COC)c2nc3ccccc3nc21 (configuration not stated),-,-,-
COc1ccc(C2C(C#N)=C(N)Oc3c2c(=O)oc2ccccc32)cc1Cn1cc([N+](=O)[O-])cn1 (configuration not stated),24.4,.,.
C[C@@H]1[C@H]2C=C[C@@H]1[C@H](c1c3ccc(=O)c(O)c-3oc3c(O)c(O)ccc13)[C@@H]2C(=O)O,.,102.2,.
CC(C)Oc1ccc(C2C(C#N)=C(N)Oc3c2c(=O)oc2ccccc32)cc1 (configuration not stated),-,-,-
CCC(C)NC(=O)c1c(N)n(CCCOC)c2nc3ccccc3nc12 (configuration not stated),-,52.0,-
COc1cc2c3cc1Oc1cc(ccc1O)C[C@@H]1c4c(cc(OC)c(O)c4Oc4ccc(cc4)C[C@H]3N(C)CC2)CCN1C,-,.,.
Nc1nc(SC2CCC([N+](=O)[O-])C3NONC23)c2[nH]cnc2n1 (configuration not stated),.,-,.
COC(=O)[C@@H]1[C@@H](C(=O)OC)C2(c3ccccc3-c3ccccc32)N(c2ccc(Cl)cc2)N1C#N,-,-,-
Clc1ccc2c(c1)C(c1ccccc1Cl)=NCc1nnc(N3CCN(CCOc4ccccc4)CC3)n1-2,27.5,.,.
C=CCn1c(O)c(C(CC)=NCCc2ccccc2)c(=O)[nH]c1=O,-,-,-
N[C@@H](Cc1c[nH]c2cc([N+](=O)[O-])ccc12)C(=O)O,.,-,.
OC(c1ccc(F)cc1)C(c1ccccc1)N1CCOCC1 (configuration not stated),39.0,-,-
O=C(O)C[C@@H]1NCc2cc3ccccc3nc21,.,50.6,.
C1=C(c2c[nH]c3ccccc23)CCNC1,-,-,-
CO[C@H]1[C@H](O)[C@@H](O[C@@H]2[C@@H](Oc3cccc4c(O)c5c(=O)oc6ccc(C)c7c(=O)oc(c34)c5c67)O[C@@H](C)[C@H](O)[C@H]2O)O[C@@H](C)[C@@H]1O,.,-,.
CC12CCC(=O)C=C1CCC1C2CCC2(C)C(O)CCC12 (configuration not stated),-,-,-
CC(C)[C@]1(O)[C@@H](OC(=O)c2ccc[nH]2)[C@@]2(O)[C@@]3(C)C[C@]4(O)O[C@@]5([C@H](O)[C@@H](C)CC[C@@]35O)[C@@]2(O)[C@@]41C,.,-,.
CC(NC(=O)Oc1ccccc1)C(c1cccs1)N1CCOCC1 (configuration not stated),-,-,-
C[N+]1([O-])[C@@H]2CC(OC(=O)[C@@H](CO)c3ccccc3)C[C@H]1[C@H]1O[C@H]12 (some centres not stated),.,-,.
CC(C)N1CC=C(c2c[nH]c3ccccc23)CC1,35.8,.,-
O=C(COc1ccc(Br)cc1)N1CCN(Cc2ccncc2)CC1,-,-,-
Cc1nc2ccccc2cc1C[N+]12CN3CN(CN(C3)C1)C2,.,-,.
C=CCn1c(O)c(C(C)=NCCc2ccccc2)c(=O)[nH]c1=O,23.6,-,-
CC[C@H]1CN2CCc3cc(OC)c(OC)cc3[C@@H]2C[C@@H]1C[C@H]1NCCc2c1[nH]c1ccc(O)cc21,.,-,.
Cc1cccc(OCC(=O)N2CCN(Cc3ccncc3)CC2)c1,42.5,.,.

# Compound activity: PubChem BioAssay, several laboratories
